Measured values published in the supplement of paper PMC6522484.
± gives the standard deviation of the averaged measurements.

What was measured:
DLD1 [1] = test: cell viability (CellTiter-Glo) relative to plate median (fraction of plate median); higher = more viable cells; settings: 10 µM, treatment time 24 h
Outline: (§1)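 Kinase inhibitor library compounds were added at a final 10 µM for 24 h to colorectal cancer cells in 384-well plates, 24 h after seeding. The cells stably expressed lentiviral TCF/Wnt firefly luciferase reporters. Firefly luciferase and CellTiterGlo luminescence came from parallel plates, and each well was normalised to its plate median (webcellHTS2, additive, untransformed), averaged over two independent replicates.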

HCT116 [2] = test: as above; settings: 10 µM; treatment time 24 h; reporter: TCF4/Wnt
Outline: as §1

SW480 [3] = test: as above; settings: 10 µM; treatment time 24 h; reporter: 7TFP
Outline: as §1

DLD1 [4] = test: TCF/Wnt firefly luciferase reporter signal relative to plate median (fraction of plate median); higher = higher Wnt reporter signal; settings: 10 µM, treatment time 24 h
Outline: as §1

HCT116 [5] = test: as above; settings: 10 µM; treatment time 24 h; reporter: TCF4/Wnt
Outline: as §1

SW480 [6] = test: as above; settings: 10 µM; treatment time 24 h; reporter: 7TFP
Outline: as §1

Cn1cc(C2=C(c3ccc(Cl)cc3Cl)C(=O)NC2=O)c2ccccc21
cell viability (DLD1 [1]; reporter: 7TFP): 1.05 ± 0.18
cell viability (DLD1 [1]; reporter: TCF4/Wnt): 0.952 ± 0.058
cell viability (HCT116 [2]): 1.01 ± 0.088
cell viability (SW480 [3]): 0.993 ± 0.067
TCF/Wnt firefly luciferase reporter signal (DLD1 [4]; reporter: 7TFP): 1.4 ± 0.057
TCF/Wnt firefly luciferase reporter signal (DLD1 [4]; reporter: TCF4/Wnt): 1.35 ± 0.43
TCF/Wnt firefly luciferase reporter signal (HCT116 [5]): 1.56 ± 0.61
TCF/Wnt firefly luciferase reporter signal (SW480 [6]): 1.35 ± 0.16

C[C@]1(O)C[C@@H](c2nc(-c3ccc4ccc(-c5ccccc5)nc4c3)c3c(N)nccn32)C1 [Linsitinib (OSI-906)]
cell viability (DLD1 [1]; reporter: 7TFP): 0.876 ± 0.018
cell viability (DLD1 [1]; reporter: TCF4/Wnt): 0.856 ± 0.15
cell viability (HCT116 [2]): 0.82 ± 0.0099
cell viability (SW480 [3]): 0.995 ± 0.021
TCF/Wnt firefly luciferase reporter signal (DLD1 [4]; reporter: 7TFP): 1.11 ± 0.078
TCF/Wnt firefly luciferase reporter signal (DLD1 [4]; reporter: TCF4/Wnt): 1.33 ± 0.23
TCF/Wnt firefly luciferase reporter signal (HCT116 [5]): 1.29 ± 0.12
TCF/Wnt firefly luciferase reporter signal (SW480 [6]): 1.27 ± 0.057

Cc1cc(C)c(/C=C2\C(=O)Nc3ccccc32)[nH]1 [Semaxanib (SU5416)]
cell viability (DLD1 [1]; reporter: 7TFP): 0.951 ± 0.016
cell viability (DLD1 [1]; reporter: TCF4/Wnt): 1.02 ± 0.038
cell viability (HCT116 [2]): 1.2 ± 0.071
cell viability (SW480 [3]): 0.879 ± 0.028
TCF/Wnt firefly luciferase reporter signal (DLD1 [4]; reporter: 7TFP): 1.47 ± 0.021
TCF/Wnt firefly luciferase reporter signal (DLD1 [4]; reporter: TCF4/Wnt): 1.335 ± 0.0071
TCF/Wnt firefly luciferase reporter signal (HCT116 [5]): 0.91 ± 0.11
TCF/Wnt firefly luciferase reporter signal (SW480 [6]): 1.04 ± 0.021

Cc1c(CN2CCN(C(=O)[C@H](C)O)CC2)sc2c(N3CCOCC3)nc(-c3cnc(N)nc3)nc12
cell viability (DLD1 [1]; reporter: 7TFP): 0.999 ± 0.13
cell viability (DLD1 [1]; reporter: TCF4/Wnt): 0.9185 ± 0.0064
cell viability (HCT116 [2]): 0.679 ± 0.16
cell viability (SW480 [3]): 1.1 ± 0.092
TCF/Wnt firefly luciferase reporter signal (DLD1 [4]; reporter: 7TFP): 0.287 ± 0.056
TCF/Wnt firefly luciferase reporter signal (DLD1 [4]; reporter: TCF4/Wnt): 0.419 ± 0.11
TCF/Wnt firefly luciferase reporter signal (HCT116 [5]): 0.577 ± 0.21
TCF/Wnt firefly luciferase reporter signal (SW480 [6]): 0.764 ± 0.017

Oc1cccc(-c2nc(N3CCOCC3)c3oc4ncccc4c3n2)c1
cell viability (DLD1 [1]; reporter: 7TFP): 0.906 ± 0.036
cell viability (DLD1 [1]; reporter: TCF4/Wnt): 0.917 ± 0.038
cell viability (HCT116 [2]): 0.862 ± 0.15
cell viability (SW480 [3]): 1.12 ± 0.05
TCF/Wnt firefly luciferase reporter signal (DLD1 [4]; reporter: 7TFP): 0.717 ± 0.061
TCF/Wnt firefly luciferase reporter signal (DLD1 [4]; reporter: TCF4/Wnt): 0.954 ± 0.093
TCF/Wnt firefly luciferase reporter signal (HCT116 [5]): 0.869 ± 0.012
TCF/Wnt firefly luciferase reporter signal (SW480 [6]): 1.1 ± 0.24

C[C@@H]1COC(Nc2ccc3ncnc(Nc4ccc(OCc5nccs5)c(Cl)c4)c3c2)=N1
cell viability (DLD1 [1]; reporter: 7TFP): 0.932 ± 0.12
cell viability (DLD1 [1]; reporter: TCF4/Wnt): 0.973 ± 0.028
cell viability (HCT116 [2]): 1.055 ± 0.0071
cell viability (SW480 [3]): 0.988 ± 0.031
TCF/Wnt firefly luciferase reporter signal (DLD1 [4]; reporter: 7TFP): 1.14 ± 0.18
TCF/Wnt firefly luciferase reporter signal (DLD1 [4]; reporter: TCF4/Wnt): 1.51 ± 0.45
TCF/Wnt firefly luciferase reporter signal (HCT116 [5]): 1.52 ± 0.042
TCF/Wnt firefly luciferase reporter signal (SW480 [6]): 1.22 ± 0.25

CNC(=O)CN1CCC(Oc2cc3c(Nc4cccc(Cl)c4F)ncnc3cc2OC)CC1
cell viability (DLD1 [1]; reporter: 7TFP): 1 ± 0.081
cell viability (DLD1 [1]; reporter: TCF4/Wnt): 1.01 ± 0.059
cell viability (HCT116 [2]): 1.05 ± 0.028
cell viability (SW480 [3]): 0.893 ± 0.0042
TCF/Wnt firefly luciferase reporter signal (DLD1 [4]; reporter: 7TFP): 0.943 ± 0.19
TCF/Wnt firefly luciferase reporter signal (DLD1 [4]; reporter: TCF4/Wnt): 0.862 ± 0.35
TCF/Wnt firefly luciferase reporter signal (HCT116 [5]): 0.656 ± 0.43
TCF/Wnt firefly luciferase reporter signal (SW480 [6]): 0.849 ± 0.07

CO[C@H]1C[C@@H]2CC[C@@H](C)[C@@](O)(O2)C(=O)C(=O)N2CCCC[C@H]2C(=O)O[C@H]([C@H](C)C[C@@H]2CC[C@@H](O)[C@H](OC)C2)CC(=O)[C@H](C)/C=C(\C)[C@@H](O)[C@@H](OC)C(=O)[C@H](C)C[C@H](C)/C=C/C=C/C=C/1C [Rapamycin (Sirolimus)]
cell viability (DLD1 [1]; reporter: 7TFP): 1.07 ± 0.1
cell viability (DLD1 [1]; reporter: TCF4/Wnt): 0.904 ± 0.15
cell viability (HCT116 [2]): 0.95 ± 0.017
cell viability (SW480 [3]): 1.24 ± 0.014
TCF/Wnt firefly luciferase reporter signal (DLD1 [4]; reporter: 7TFP): 1.07 ± 0.071
TCF/Wnt firefly luciferase reporter signal (DLD1 [4]; reporter: TCF4/Wnt): 1.09 ± 0.26
TCF/Wnt firefly luciferase reporter signal (HCT116 [5]): 1.38 ± 0.42
TCF/Wnt firefly luciferase reporter signal (SW480 [6]): 1.65 ± 0.11

Cc1ccc(NC(=O)c2cccc(N(C)C)c2)cc1NC(=O)c1ccc(O)cc1
cell viability (DLD1 [1]; reporter: 7TFP): 1.11 ± 0.16
cell viability (DLD1 [1]; reporter: TCF4/Wnt): 1.095 ± 0.0071
cell viability (HCT116 [2]): 1.23 ± 0.11
cell viability (SW480 [3]): 0.907 ± 0.033
TCF/Wnt firefly luciferase reporter signal (DLD1 [4]; reporter: 7TFP): 1.07 ± 0.092
TCF/Wnt firefly luciferase reporter signal (DLD1 [4]; reporter: TCF4/Wnt): 1.12 ± 0.014
TCF/Wnt firefly luciferase reporter signal (HCT116 [5]): 1.04 ± 0.035
TCF/Wnt firefly luciferase reporter signal (SW480 [6]): 0.955 ± 0.092

COc1cc(Nc2ncc(F)c(Nc3ccc4c(n3)NC(=O)C(C)(C)O4)n2)cc(OC)c1OC
cell viability (DLD1 [1]; reporter: 7TFP): 1.1 ± 0.17
cell viability (DLD1 [1]; reporter: TCF4/Wnt): 0.982 ± 0.054
cell viability (HCT116 [2]): 1.11 ± 0.12
cell viability (SW480 [3]): 1.01 ± 0.037
TCF/Wnt firefly luciferase reporter signal (DLD1 [4]; reporter: 7TFP): 1.05 ± 0.13
TCF/Wnt firefly luciferase reporter signal (DLD1 [4]; reporter: TCF4/Wnt): 0.941 ± 0.044
TCF/Wnt firefly luciferase reporter signal (HCT116 [5]): 1.24 ± 0.2
TCF/Wnt firefly luciferase reporter signal (SW480 [6]): 0.914 ± 0.57
